Here are results for 14 molecules from ChEMBL document CHEMBL1157539, “Thousands of chemical starting points for antimalarial lead identification” (Nature, 2010).

The first assay relates to Plasmodium falciparum. Nature of the assay: GSK_TCMDC: Inhibition of Plasmodium falciparum 3D7 in whole red blood cells, using parasite LDH activity as an index of growth. Test compounds present at 2uM. The assay is classed as functional.
Broadly, the Inhibition is how much of the control response was suppressed. As to `N#Cc1ccc(N(CCOc2ccc(Cl)c(F)c2)Cc2ccccc2C(F)(F)F)cc1C(F)(F)F`, the Inhibition is listed as 100%.

Regarding `C=C(C)Cn1cc(C2CCN(CCCCNC(=O)c3sc(-c4ccc(Cl)cc4Cl)nc3CO)CC2)c2ccccc21`, the Inhibition was 82%.

Take `COc1nc2c(N3CCN(CCNCc4ccc5c(n4)NC(=O)CO5)CC3)ccnc2cc1F.Cl`: the Inhibition is 100%.

Another assay deals with Plasmodium falciparum. Description: GSK_TCMDC: Inhibition of Plasmodium falciparum Dd2 in whole red blood cells, using parasite LDH activity as an index of growth. Test compounds present at 2uM. The assay is classed as functional.
Take `CCOc1ccc(N2CCN(CCCCNC(=O)c3ccc(NC(=O)c4ccc(Cl)cc4)cc3)CC2)c(OCC)c1`: the Inhibition amounted to 65%.

With `Br.CN(CCON1C(=N)N=C(N)NC1(C)C)c1ccccc1`, the Inhibition turned out to be 93%.

With `CCN(CC)CCNc1ccc(Nc2ccnc3cc4ccccc4cc23)cc1`, the Inhibition worked out at 99%.

Turning to `COc1ccc(C23Oc4cc(OC)cc(OC)c4C2(O)C2(CC3c3ccccc3)SCCCS2)cc1` (centres undefined), the Inhibition is recorded as 97%.

`O=C(Nc1cccc(C(F)(F)F)c1)c1cccc(S(=O)(=O)NCC2CCCN(CC3CCCCC3)C2)c1.O=C(O)C(F)(F)F` (centres undefined) showed an Inhibition of 11%.

Take `CN1CCCc2ccc(NC(=O)c3ccc(-c4cc(C(F)(F)F)nn4C)s3)cc2C1.O=C(O)C(F)(F)F`: the Inhibition was determined as 34%.

As to `COc1cc2c(cc1C(F)(F)F)N(C(=O)Nc1cc(-c3ccncc3)cc(-c3cccnc3)c1)CC2`, the Inhibition is 50%.

Consider `CS(=O)(=O)O.NC1=NC(CCc2ccccc2)N(c2ccccc2)C(N)=N1` (centres undefined), for which the Inhibition is reported as 15%.

With `O=C(NCC1CC1)C1CCN(C(c2ccccc2)c2cc(F)cc(F)c2)CC1` (centres undefined), the Inhibition is recorded as 95%.

In turn, `Cc1ccc(-c2nn3c(O)c4c(nc3c2C)CCCC4)cc1` registered an Inhibition of 87%.

`CC(C)(C)C/C=C\c1ccc(C(=O)NCC2CC2)cc1` returned an Inhibition of 88%.
